Here are results for 23 sequences from article PMC7819943, “Rice protein-binding microarrays: a tool to detect cis-acting elements near promoter regions in rice”.

Whole data set: some 68,000 sequences, median “fluorescence intensity (a.u.)” near 9,100, cut for the highest 2% near 16,000. The list comes from a sample in which the highest values are over-represented; it also holds similar and randomly drawn sequences.

Chain of OsWRKY34 (Q0JBA9 entry or part of it): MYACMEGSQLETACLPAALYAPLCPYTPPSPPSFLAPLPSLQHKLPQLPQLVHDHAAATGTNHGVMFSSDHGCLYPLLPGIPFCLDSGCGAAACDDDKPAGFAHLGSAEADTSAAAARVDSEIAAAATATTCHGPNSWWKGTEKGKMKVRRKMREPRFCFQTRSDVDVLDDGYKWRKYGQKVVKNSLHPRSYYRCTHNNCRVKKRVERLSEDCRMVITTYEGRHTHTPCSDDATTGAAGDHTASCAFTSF

This experiment concerns the target OsWRKY34 (Oryza sativa, UniProt Q0JBA9 1-250). Nature of the experiment: protein-binding microarray (RPBM); PBS, 2% BSA, 51.3 ng/ul salmon testes DNA, 50 uM zinc acetate, 200 nM TF, 25 C, 1 h; high values mean tight binding. The conditions noted are these: protein: recombinant; tags: N-terminal polyhistidine and DsRed monomer fusion (pET32a); label: CyDye5-dUTP incorporated in the synthesized complementary strand; 3' TTTTT single-stranded linker to array surface; dsDNA, one strand shown. A digest of the protocol: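 For the binding signal, per-feature fluorescence intensity was read in arbitrary units on an Axon 4000B scanner. Before scanning, a 2% BSA-blocked custom Agilent array made double-stranded with Cy5-dUTP was washed after 1 h at 25 °C with 200 nM protein and 50 µM zinc acetate. The proteins were Ni–NTA-purified transcription factors with N-terminal polyhistidine and DsRed fusions, expressed in E. coli BL21-CodonPlus.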
For the sequence “TGATATCTTTTTCTTTAATGACTTTCCGTGTTTTCAACGTCGGAGTCACCTAGTGCAG”, the binding signal is 8090 fluorescence intensity (a.u.).
Consider “TATTAGTGTTTTATTTTCACCGGTTAATATTTTTGTTCTTCGGAGTCACCTAGTGCAG”, for which the binding signal was 8880 fluorescence intensity (a.u.).
Consider “CCCGGCGTCCTCCTGCTTCCCACCGCATCGTCGCTCGCCGCGGAGTCACCTAGTGCAG”, for which the binding signal was 8120 fluorescence intensity (a.u.).
For “CTCTTCTCCTCCAAGGATGGGGAGGTGGGGATGGTGGGGACGGAGTCACCTAGTGCAG” the value was 19400 fluorescence intensity (a.u.); for “TATATCTCGTGGTTTGTGGGTTCTTTTCACTTGTTCAGTGCGGAGTCACCTAGTGCAG”, 14000 fluorescence intensity (a.u.).
For “GAAATGTTGGTGACGGTGGAGGATTTTGTTGTTTTAGTGTCGGAGTCACCTAGTGCAG” the value was 9790 fluorescence intensity (a.u.); for “AAGTTTTTGGGTAGTGCTTTTGCGCGCTTTCTCTTGGCTGCGGAGTCACCTAGTGCAG”, 8150 fluorescence intensity (a.u.); for “GGTGGTGGTGGTGGTGGATCGGGTGGCTTTGGCTGAGATGCGGAGTCACCTAGTGCAG”, 18100 fluorescence intensity (a.u.).
As for “CCGCCGTTGACTTTTTGTCTAACGTTTGACCATTCGTCTTCGGAGTCACCTAGTGCAG”, the binding signal is 36200 fluorescence intensity (a.u.).
Consider “CATGTTAATTTTCTACTACAGCTTAGGTTGATGCTATGTTCGGAGTCACCTAGTGCAG”, for which the binding signal was 8270 fluorescence intensity (a.u.).
“TGTCGCCATCGTATCACCGTCGCGTCGCCATCCCGTCGCCCGGAGTCACCTAGTGCAG”: the binding signal is 8070 fluorescence intensity (a.u.).
“GATTGATTATCCTTTTCTTAAACTATTTTCCTGTTTTTCACGGAGTCACCTAGTGCAG”: the binding signal is 13200 fluorescence intensity (a.u.).
Turning to “TGAACGCTTCCCTGTGTTTGTGGTTACTGCCTTACTGGTTCGGAGTCACCTAGTGCAG”, the binding signal was 9210 fluorescence intensity (a.u.).
For the sequence “AGGGATAGATTGGCTTAGGGGCGGGTGGGTCTAGAGATTTCGGAGTCACCTAGTGCAG”, the binding signal was 27000 fluorescence intensity (a.u.).
For the sequence “GAGCTTTGCGCTGGGTGGGCTTGCATTTTTGGGTCTACCGCGGAGTCACCTAGTGCAG”, the binding signal was 21500 fluorescence intensity (a.u.).
As for “TCCCTCTCTCTCTCTCTCTTCGTTTCCGCGCGCGCGCGCGCGGAGTCACCTAGTGCAG”, the binding signal is 9340 fluorescence intensity (a.u.).
Turning to “TCAAACATTTAAAAAAAAAGTCAACGGCGTCAAATATTTTCGGAGTCACCTAGTGCAG”, the binding signal was 8470 fluorescence intensity (a.u.).
In the case of “GATGAGTGGTGATTGGTGAAGATATCTGGTGGTTTTGGGACGGAGTCACCTAGTGCAG”, the binding signal is 8630 fluorescence intensity (a.u.).
Take “GATCTCTCTCTCATCAGGACCCCGGCCTTAAGTTGTTTCTCGGAGTCACCTAGTGCAG”: the binding signal was 9120 fluorescence intensity (a.u.).
“GGTCATTCATGTATTTTTCTTGCGTTTTGCAATCCTCTGTCGGAGTCACCTAGTGCAG”: the binding signal was 11200 fluorescence intensity (a.u.).
For “ACGGGGCGCATTTATTCATCCCCACCTTTGTTCATCAGTTCGGAGTCACCTAGTGCAG” the value was 11600 fluorescence intensity (a.u.).
For the sequence “GCCGTATCTTCTGCGTTGACCAGATCCTTCACTGTCACGCCGGAGTCACCTAGTGCAG”, the binding signal was 19200 fluorescence intensity (a.u.).
Consider “AGCAAATTCCTTTATGTTTTTTCTTATGTCTTCTCCAGCTCGGAGTCACCTAGTGCAG”, for which the binding signal was 9040 fluorescence intensity (a.u.).
